Bioassay records as filed in PubChem BioAssay.
Sampled rows, rich in hits. Any-hit rate of the full collection: about 0.87%.
GCN5L2 inh: qHTS Assay for Inhibitors of GCN5L2. Histone acetyltransferase KAT2A (Homo sapiens), Q92830. GCN5L2 HAT assay, ThioGlo1 CoA-SH fluorescence. Potency, µM (top dose mostly 58.9 µM), without a hit: at the top dose activity change, negative = inhibition, actives largely listed as inhibitors. actives 0.21% (n = 390,000). AID 504327, 2011
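ThioGlo1-coupled HAT assay: 20nM GCN5L2, 70uM acetyl-CoA, 75uM H3(1-25) peptide, pH 7.5. Fluorescence read at 340/540nm at start and after 20 min at room temperature.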
TDP1 block: qHTS Assay for Inhibitors of Tyrosyl-DNA Phosphodiesterase (TDP1); AID 485290, 2010; recombinant TDP1, AlphaScreen DNA substrate cleavage; Tyrosyl-DNA phosphodiesterase 1 (Homo sapiens), Q9NUW8; actives 0.28% (n = 350,000); Potency, µM (top dose mostly 130 µM), without a hit: at the top dose activity change, negative = inhibition, usual class: inhibitors; note: nearly all actives have a fitted effect of over 40% in size
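E. coli-derived human Tdp1, 1 nM final. Cpd preinc 15 min RT; substrate 15 nM final, 5 min RT; AS bead mix 10 ug/ml final, 10 min RT. Signal loss = tyrosine-FITC cleavage. No-enzyme wells = max signal.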
RECQ1 inh: qHTS Assay for Inhibitors of RecQ-Like Dna Helicase 1 (RECQ1) | AID 2549, 2010 | ATP-dependent DNA helicase Q1 (Homo sapiens), P46063 | RECQ1 DNA unwinding, red fluorescence kinetic read | actives 0.54% (n = 240,000) | Potency, µM (doses to about 57.3 µM), for the others: at the top dose activity, negative = inhibition, most hits filed as inhibitors;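 note: plate controls were vehicle for no effect and no enzyme for full effect; nearly all actives have a fitted effect of over 30% in size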
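50 nM RECQ1T1 preincubated 15 min with compound in Tris pH 8.0 buffer with MgCl2, DTT, Tween-20 and 2.5 ug/ml poly(dI-dC); started with 200 nM TAMRA/BHQ-2 forked duplex and 2 mM ATP. Unwinding read as fluorescence (525/598 nm), two reads 2 h apart.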
BLM inh: qHTS Assay for Inhibitors of Bloom's syndrome helicase (BLM). recombinant BLM DNA unwinding, fluorescence dequenching. Potency, µM (series often up to 56.1 µM), inactives show top-dose activity change, negative = inhibition, usual class: inhibitors. actives 0.2% (n = 350,000). AID 2528, 2010;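 note: plate controls were vehicle for no effect and no enzyme for full effect; nearly all actives have a fitted effect of over 35% in size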
APE1 inh: qHTS Assay for Inhibitors of the Human Apurinic/apyrimidinic Endonuclease 1 (APE1); DNA repair nuclease/redox regulator APEX1 (Homo sapiens), P27695; recombinant APE1, TAMRA/BHQ-2 abasic DNA cleavage fluorescence; Potency, µM (doses to about 65.8 µM), without a hit: at the top dose activity change, negative = inhibition, actives largely listed as inhibitors; actives 0.35% (n = 350,000);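 note: plate controls were vehicle for no effect and reference inhibitor for full effect; nearly all actives have a fitted effect of over 55% in size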
Target sequence (P27695 whole entry, looked up): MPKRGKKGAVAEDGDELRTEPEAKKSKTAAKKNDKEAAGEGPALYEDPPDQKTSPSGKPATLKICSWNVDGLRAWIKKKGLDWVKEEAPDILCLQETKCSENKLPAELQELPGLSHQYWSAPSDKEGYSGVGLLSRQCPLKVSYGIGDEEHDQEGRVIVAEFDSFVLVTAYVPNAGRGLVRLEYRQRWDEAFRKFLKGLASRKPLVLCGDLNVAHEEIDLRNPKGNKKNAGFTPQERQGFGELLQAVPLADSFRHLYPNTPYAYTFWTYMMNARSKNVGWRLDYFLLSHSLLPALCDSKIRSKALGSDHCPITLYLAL
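Compound pre-exposure to 0.75 nM APE1, 15 min at ambient temperature. Reaction initiated with 50 nM TAMRA/BHQ-2 THF substrate, read immediately in kinetic mode, 525 nm excitation, 598 nm emission.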
RGS4 inhibitor: Inhibitors of Regulator of G Protein Signaling (RGS) 4: qHTS; Regulator of G-protein signaling 4 (Homo sapiens), P49798; Transcreener GDP fluorescence polarization, RGS4-accelerated GTP hydrolysis; Potency, µM (series often up to 114 µM), inactives show at the highest dose activity change, negative = inhibition, actives largely listed as inhibitors; actives 0.039% (n = 390,000); AID 504845, 2011; note: nearly all actives have a fitted effect of over 75% in size
Target sequence (P49798 whole entry, looked up): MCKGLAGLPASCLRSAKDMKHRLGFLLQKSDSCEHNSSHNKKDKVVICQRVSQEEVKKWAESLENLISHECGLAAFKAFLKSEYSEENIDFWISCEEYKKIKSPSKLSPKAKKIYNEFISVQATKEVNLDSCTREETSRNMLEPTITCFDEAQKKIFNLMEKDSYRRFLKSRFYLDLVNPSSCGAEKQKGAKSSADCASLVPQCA
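MLSMR compounds (23 nl, pin-transferred) preincubated 10 min at room temperature with a 500nM (2x) first reagent, then RGS4 at 900nM (2x) plus Transcreener GDP mix added; fluorescence polarization (620/688 nm) read before and after 90 min at 30 °C.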
* marks the source's active call; other numbers are inactive results; ! = not confirmed by another sample; [ ] = another dose, or the depositor's remark. Calls come from the whole dose curve; as a rule, active = well fitted curve in the direction sought with a large enough effect; inconclusive = small, poorly fitted or top-dose-only effect, or another doubt; inactive = no such curve, though single readings can be large; an effect the other way counts as inactive or inconclusive. Unless noted, % is set by controls: 0 for no effect and ±100 for the full control effect; potency is the fitted concentration of half-maximal effect.

COc1ccc(NC(=O)CN2CCCN(S(=O)(=O)c3ccc(Br)cc3)CC2)c(OC)c1 was read as GCN5L2 inh -13%, TDP1 block 3%, BLM inh -9% and RGS4 inhibitor 4%.
For CCOC(=O)CN1C(=O)N[C@@H](c2ccccc2)[C@H](C(=O)OC)[C@H]1C the results were TDP1 block 9%[21 µM], RECQ1 inh 0%[11.5 µM], BLM inh -3%[12.4 µM] and APE1 inh -7%[12.4 µM].
O=C(Nc1ccnn1C1CCN(Cc2ccc3nonc3c2)CC1)c1cccc(F)c1 was read as GCN5L2 inh -6%, TDP1 block 2%, BLM inh -1%, APE1 inh 33% and RGS4 inhibitor -2%.
Screening Oc1ccc(-c2csc(-c3cccnc3)n2)cc1O returned GCN5L2 inh -15%, RECQ1 inh -28%, BLM inh -14%, APE1 inh 16µM* and RGS4 inhibitor -19%.
`O=C(COc1ccc(Cl)cc1)NCc1n[nH]c(=O)c2ccccc12` gave GCN5L2 inh 1%, TDP1 block 56µM*, APE1 inh 8% and RGS4 inhibitor 5%.
`Cc1c(C(=O)O)c(O)cc2c1C(=O)c1c(O)c([C@@H]3O[C@H](CO)[C@@H](O)[C@H](O)[C@H]3O)c(O)c(O)c1C2=O` gave GCN5L2 inh -9%, TDP1 block 3%, APE1 inh 14µM*! and RGS4 inhibitor -37%.
Screening COc1ccc(-c2cc3ccc(O)c(CN4CCCC4)c3oc2=O)cc1 returned GCN5L2 inh inconclusive, TDP1 block 3%, BLM inh 4% and RGS4 inhibitor -18%.
Screening NC(=O)/C(=C/c1ccco1)C(N)=S returned GCN5L2 inh -9%, TDP1 block 10µM*, RECQ1 inh -27%, BLM inh -17%, APE1 inh inconclusive and RGS4 inhibitor inconclusive.
CCc1ccc(NC(=O)CS(=O)CC(=O)Nc2ccc(N3CCOCC3)cc2)cc1 (stereo not drawn) was read as GCN5L2 inh -29%, TDP1 block 50µM*, BLM inh -11%, APE1 inh inconclusive and RGS4 inhibitor -22%.
Screening COc1ccc(-c2cc(C(=O)O)c3ccccc3n2)c(OC)c1 returned GCN5L2 inh -2%, TDP1 block 0%, RECQ1 inh 0%, BLM inh 0%, APE1 inh -1% and RGS4 inhibitor -13%.
`O=C(CSc1nc(-c2ccco2)nc2cc(=O)[nH]n12)Nc1ccc(F)cc1` gave GCN5L2 inh -13%, TDP1 block 0%, BLM inh 2% and RGS4 inhibitor -2%.
COc1ccc2nc(-c3ccccc3)cc(C(=O)OCC(=O)N3CCCCC3)c2c1 was read as GCN5L2 inh inconclusive, TDP1 block 45µM*, APE1 inh -25% and RGS4 inhibitor -24%.
Screening O=S1(=O)N=C(Oc2ccc3ccccc3c2)c2ccccc21 returned TDP1 block 2%.
For Cc1cc(SCC(=O)Nc2ccc3[nH]c(=O)[nH]c3c2)nc2ccccc12 the results were GCN5L2 inh -5%, TDP1 block 45µM*, APE1 inh -13% and RGS4 inhibitor inconclusive.
For Cc1ccc(Nc2nc(N)nc(CSc3nnnn3-c3ccccc3)n2)cc1 the results were GCN5L2 inh -3%, TDP1 block 79µM*, RECQ1 inh -20%, BLM inh -17%, APE1 inh 26% and RGS4 inhibitor inconclusive.
COc1cc(/C=C2\C(=O)NN(c3ccccc3)C2=O)cc([N+](=O)[O-])c1O was read as GCN5L2 inh -14%, TDP1 block inconclusive, RECQ1 inh -19%, BLM inh -7%, APE1 inh inconclusive and RGS4 inhibitor -27%.
`Cc1c(C)c2c(OCC(=O)N3CCC(C(N)=O)CC3)cc3c(c2oc1=O)CCC(C)(C)O3` gave GCN5L2 inh inconclusive, BLM inh 2%, APE1 inh 6% and RGS4 inhibitor 38%.
For COc1ccccc1N(CC(=O)NCc1ccco1)S(=O)(=O)c1ccc(C)cc1 the results were GCN5L2 inh -25%, BLM inh -30%, APE1 inh 21µM* and RGS4 inhibitor -49%.
Screening COc1cc(OC)c(OC)cc1/C=N/Nc1ncnc2c1[nH]c1ccccc12 returned GCN5L2 inh -21%, TDP1 block 1%, RECQ1 inh -1%, BLM inh 22µM*, APE1 inh 4% and RGS4 inhibitor 16%.
`COC(=O)C1=C(C)NC(C)=C(C(=O)OCCN2CCN(C(c3ccccc3)c3ccccc3)CC2)C1c1cccc([N+](=O)[O-])c1` (stereo not drawn) gave GCN5L2 inh -27% and BLM inh -4%.
Screening CCOC(=O)c1[nH]c(CSc2nnc(-c3ccncc3)n2CCOC)c(C(=O)OCC)c1C returned GCN5L2 inh 1%, TDP1 block 4%, RECQ1 inh -11%, BLM inh -5%, APE1 inh -10% and RGS4 inhibitor 9%[11.4 µM].
`COc1cc2cc(Oc3ccc4ccc(=O)oc4c3)c(=O)oc2cc1O[C@@H]1O[C@H](CO)[C@@H](O)[C@H](O)[C@H]1O` gave GCN5L2 inh -25%, TDP1 block 25µM*, APE1 inh -39% and RGS4 inhibitor inconclusive.
COc1ccc(C(=O)NCC(=O)OCC(=O)c2cccc3ccccc23)cc1 was read as TDP1 block 2% and RGS4 inhibitor -8%.
Screening Cc1ccc(C)c(N2CCN(C(=O)Cc3ccc(-n4c(=O)[nH]c5ccsc5c4=O)cc3)CC2)c1 returned GCN5L2 inh -9%, TDP1 block 0%, RECQ1 inh 2%, BLM inh -6%, APE1 inh 9% and RGS4 inhibitor 12%.
Screening CC(=O)C1=C(c2ccccc2)NC(=S)NC1c1ccc(O)c(O)c1 (stereo not drawn) returned GCN5L2 inh -11%, TDP1 block -3%, RECQ1 inh inconclusive, BLM inh -16%, APE1 inh 13µM* and RGS4 inhibitor -4%.
CCCCCNc1oc(-c2cccc3ccccc23)nc1C#N was read as APE1 inh -6%.
`COc1ccc(/C=C2\C(=O)NC(=S)N2C(=O)c2ccc(F)cc2)cc1` gave GCN5L2 inh 38%, TDP1 block 20µM*, RECQ1 inh inconclusive, BLM inh inconclusive, APE1 inh inconclusive and RGS4 inhibitor -41%.
For O=C1CCCC(O)=C1N=Nc1c(Cl)cc(Cl)cc1Cl the results were GCN5L2 inh 0%, TDP1 block 5%, RECQ1 inh 25µM*, BLM inh 3%, APE1 inh inconclusive and RGS4 inhibitor -1%.
For CCCCCCCCCCCCCCCC(=O)C1=C(O)C(CO)OC1=O (stereo not drawn) the results were GCN5L2 inh 11µM*, TDP1 block 21%, RECQ1 inh 35µM*, APE1 inh inconclusive and RGS4 inhibitor 90%[56.9 µM].
